Laboratory results taken from PubChem BioAssay AID2662 (National Center for Advancing Translational Sciences (NCATS), 2010).
Among all 290,000 compounds or so, about 110 (0.038%) were called active. Inconclusive results (about 3%) are left out. Calls follow the shape of the dose curve; as a rule, active = well fitted inhibition curve with a large enough effect in the polarisation, with a control signal flat (not every such curve was filed as active); inconclusive = small, poorly fitted or top-dose-only effect, or effect the other way, or a change in a side signal; inactive = no such curve, though single readings can be large or run the other way; the % refers to the polarisation. The entries come from a sample that favours actives as a whole. A call without a number means that no potency is given here.

molecular target: Histone-lysine N-methyltransferase 2A (Homo sapiens) (UniProt Q03164); experiment: qHTS Fluorescence Polarization Assay for Inhibitors of MLL CXXC domain - DNA interaction; settings: MLL-CXXC / FITC-HOXA9 DNA fluorescence polarization; series mostly up to 115 µM
Sequence (Q03164 whole entry, looked up, the tested form may be a part): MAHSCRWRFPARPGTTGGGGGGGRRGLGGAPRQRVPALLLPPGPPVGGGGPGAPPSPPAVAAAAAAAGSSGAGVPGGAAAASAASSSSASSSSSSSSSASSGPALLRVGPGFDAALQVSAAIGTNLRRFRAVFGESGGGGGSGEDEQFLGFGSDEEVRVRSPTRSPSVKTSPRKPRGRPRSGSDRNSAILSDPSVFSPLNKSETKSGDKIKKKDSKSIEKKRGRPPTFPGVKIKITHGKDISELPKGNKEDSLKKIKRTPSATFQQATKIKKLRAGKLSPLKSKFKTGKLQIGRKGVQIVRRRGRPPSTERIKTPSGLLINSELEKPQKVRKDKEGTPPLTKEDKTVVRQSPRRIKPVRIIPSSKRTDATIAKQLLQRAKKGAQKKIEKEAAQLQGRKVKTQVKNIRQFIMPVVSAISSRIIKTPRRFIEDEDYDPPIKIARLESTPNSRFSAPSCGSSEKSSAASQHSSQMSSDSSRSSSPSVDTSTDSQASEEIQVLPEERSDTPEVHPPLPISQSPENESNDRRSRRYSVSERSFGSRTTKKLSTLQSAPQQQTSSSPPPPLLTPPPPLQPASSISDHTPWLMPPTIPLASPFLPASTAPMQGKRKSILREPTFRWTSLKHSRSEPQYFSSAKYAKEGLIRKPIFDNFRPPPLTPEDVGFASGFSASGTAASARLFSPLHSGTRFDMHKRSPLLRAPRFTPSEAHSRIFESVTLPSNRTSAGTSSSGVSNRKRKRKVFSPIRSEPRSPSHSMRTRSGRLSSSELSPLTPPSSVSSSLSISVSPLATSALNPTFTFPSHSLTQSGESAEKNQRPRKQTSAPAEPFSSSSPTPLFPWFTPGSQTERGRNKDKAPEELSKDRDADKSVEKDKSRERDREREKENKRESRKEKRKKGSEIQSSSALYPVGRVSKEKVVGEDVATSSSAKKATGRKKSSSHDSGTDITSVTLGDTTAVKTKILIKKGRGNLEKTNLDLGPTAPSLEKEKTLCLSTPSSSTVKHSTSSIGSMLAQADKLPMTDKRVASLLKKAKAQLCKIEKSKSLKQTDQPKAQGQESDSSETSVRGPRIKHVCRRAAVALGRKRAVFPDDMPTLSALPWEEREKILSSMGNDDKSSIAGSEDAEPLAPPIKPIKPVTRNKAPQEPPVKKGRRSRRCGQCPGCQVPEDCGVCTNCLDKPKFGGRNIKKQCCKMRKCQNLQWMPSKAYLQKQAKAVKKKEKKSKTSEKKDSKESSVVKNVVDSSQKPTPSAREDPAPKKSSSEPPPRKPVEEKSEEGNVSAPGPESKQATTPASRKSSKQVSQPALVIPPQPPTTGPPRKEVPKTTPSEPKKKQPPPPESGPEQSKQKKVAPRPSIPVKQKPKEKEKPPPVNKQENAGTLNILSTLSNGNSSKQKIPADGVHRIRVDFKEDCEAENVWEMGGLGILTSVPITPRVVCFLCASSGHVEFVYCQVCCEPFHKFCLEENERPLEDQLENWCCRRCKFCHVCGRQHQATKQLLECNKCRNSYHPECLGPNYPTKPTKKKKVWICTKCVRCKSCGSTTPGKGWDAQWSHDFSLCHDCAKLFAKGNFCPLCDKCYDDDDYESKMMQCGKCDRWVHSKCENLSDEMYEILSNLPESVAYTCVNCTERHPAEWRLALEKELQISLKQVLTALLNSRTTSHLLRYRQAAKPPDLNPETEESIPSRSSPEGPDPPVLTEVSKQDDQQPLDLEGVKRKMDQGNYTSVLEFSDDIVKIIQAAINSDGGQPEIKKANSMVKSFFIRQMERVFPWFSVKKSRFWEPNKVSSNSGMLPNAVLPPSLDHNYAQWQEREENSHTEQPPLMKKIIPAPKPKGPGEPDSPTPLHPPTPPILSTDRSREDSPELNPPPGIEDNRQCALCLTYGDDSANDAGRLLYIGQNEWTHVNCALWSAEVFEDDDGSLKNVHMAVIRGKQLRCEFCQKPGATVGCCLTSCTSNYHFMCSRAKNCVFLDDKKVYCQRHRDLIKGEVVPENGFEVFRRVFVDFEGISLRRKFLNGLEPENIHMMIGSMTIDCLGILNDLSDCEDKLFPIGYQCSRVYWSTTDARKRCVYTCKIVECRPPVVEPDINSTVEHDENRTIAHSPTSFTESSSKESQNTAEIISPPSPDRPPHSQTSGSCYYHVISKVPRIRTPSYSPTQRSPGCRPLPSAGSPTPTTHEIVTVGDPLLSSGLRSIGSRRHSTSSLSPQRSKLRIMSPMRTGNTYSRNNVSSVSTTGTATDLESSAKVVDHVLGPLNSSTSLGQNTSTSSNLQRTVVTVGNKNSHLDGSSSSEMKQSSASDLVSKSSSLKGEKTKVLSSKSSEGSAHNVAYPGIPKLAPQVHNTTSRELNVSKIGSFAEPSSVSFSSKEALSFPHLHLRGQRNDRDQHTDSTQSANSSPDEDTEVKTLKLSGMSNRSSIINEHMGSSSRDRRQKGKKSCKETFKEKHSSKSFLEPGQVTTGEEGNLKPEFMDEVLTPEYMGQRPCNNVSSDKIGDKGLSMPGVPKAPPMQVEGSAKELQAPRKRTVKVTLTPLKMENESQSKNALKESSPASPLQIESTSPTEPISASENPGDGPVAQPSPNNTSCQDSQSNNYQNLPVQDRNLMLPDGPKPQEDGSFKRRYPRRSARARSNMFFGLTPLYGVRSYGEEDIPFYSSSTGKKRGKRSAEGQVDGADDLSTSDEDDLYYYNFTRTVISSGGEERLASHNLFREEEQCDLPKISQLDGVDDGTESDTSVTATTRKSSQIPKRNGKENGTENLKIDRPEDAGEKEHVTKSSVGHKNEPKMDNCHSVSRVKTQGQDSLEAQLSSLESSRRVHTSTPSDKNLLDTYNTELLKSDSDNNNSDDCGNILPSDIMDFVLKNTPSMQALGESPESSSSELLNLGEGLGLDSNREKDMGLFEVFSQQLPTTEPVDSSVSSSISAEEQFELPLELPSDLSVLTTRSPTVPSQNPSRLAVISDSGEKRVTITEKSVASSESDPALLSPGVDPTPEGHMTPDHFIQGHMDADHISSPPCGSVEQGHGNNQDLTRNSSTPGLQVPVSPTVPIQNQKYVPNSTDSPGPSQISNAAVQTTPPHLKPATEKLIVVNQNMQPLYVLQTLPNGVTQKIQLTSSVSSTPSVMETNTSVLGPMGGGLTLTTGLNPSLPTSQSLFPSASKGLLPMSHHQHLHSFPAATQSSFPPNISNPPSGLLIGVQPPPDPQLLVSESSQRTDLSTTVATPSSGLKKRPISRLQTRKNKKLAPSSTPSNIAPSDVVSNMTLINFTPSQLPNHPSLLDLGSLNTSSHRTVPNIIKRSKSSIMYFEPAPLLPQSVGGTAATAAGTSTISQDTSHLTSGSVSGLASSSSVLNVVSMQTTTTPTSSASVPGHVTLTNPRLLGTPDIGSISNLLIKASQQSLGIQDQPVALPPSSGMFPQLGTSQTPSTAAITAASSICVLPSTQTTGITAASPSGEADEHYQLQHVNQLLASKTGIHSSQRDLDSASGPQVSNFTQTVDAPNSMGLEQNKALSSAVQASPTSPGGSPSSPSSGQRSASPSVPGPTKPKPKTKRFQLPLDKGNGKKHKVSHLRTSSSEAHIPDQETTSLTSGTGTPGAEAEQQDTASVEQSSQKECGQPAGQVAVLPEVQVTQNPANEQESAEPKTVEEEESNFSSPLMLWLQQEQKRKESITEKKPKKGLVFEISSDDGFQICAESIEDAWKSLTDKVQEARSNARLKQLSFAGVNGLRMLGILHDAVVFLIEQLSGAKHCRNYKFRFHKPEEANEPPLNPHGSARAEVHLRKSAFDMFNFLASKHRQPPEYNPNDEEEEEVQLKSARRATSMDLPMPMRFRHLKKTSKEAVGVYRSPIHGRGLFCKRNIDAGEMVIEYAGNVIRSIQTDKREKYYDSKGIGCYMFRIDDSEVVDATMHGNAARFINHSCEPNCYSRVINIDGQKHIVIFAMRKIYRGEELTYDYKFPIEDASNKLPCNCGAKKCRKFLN
How it was run: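 Fluorescence polarization: 7 uM MLL-CXXC (stock) preincubated 5 min with compounds, then 50 nM fluorescein-HOX-A9 DNA (stock) added; 30 min ambient. Buffer 50 mM Tris-HCl pH 7.5, 50 mM NaCl, 1 mM DTT, 0.05% BSA.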
Potency is read from the fitted curve at half-maximal effect.

Row | SMILES | Potency
1 | O=S(=O)(c1ccc(Br)c2ccccc12)N1CCOCC1 | inactive
2 | O=C(NCc1ccncc1)C1CCN(C(=O)c2cccc(Cl)c2)CC1 | inactive
3 | COCCCN1C(=O)C(=O)/C(=C(/O)c2ccc(S(=O)(=O)N3CCOCC3)cc2)C1c1ccc(F)cc1 (stereo not given) | inactive
4 | CCOC(=O)Cn1c(O)c(N=NC(=O)CNC(=O)Cc2ccccc2)c2ccccc21 | inactive
5 | COc1ccc(NC(=S)N2CCC(NC(=O)c3cccc(F)c3)CC2)cc1 | inactive
6 | O=C(NC1CCN(S(=O)(=O)c2ccc(F)cc2)CC1)c1ccccc1 | inactive
7 | Cc1cccc(-n2ncc(Cl)c(Cl)c2=O)c1 | inactive
8 | Cc1cc(C)c2c(Cn3ccnc3)cc(=O)oc2c1 | inactive
9 | O=C(NCCN1CCOC1=O)C1CCC(=O)N(CCc2ccc(Cl)cc2)C1 (stereo not given) | inactive
10 | CC(=O)N(CC(O)CO)c1c(I)c(C(=O)NCC(O)CO)c(I)c(C(=O)NCC(O)CO)c1I (stereo not given) | inactive
11 | O=C(NC(=S)Nc1ccc(Cl)c(C(=O)O)c1)c1cncc(Br)c1 | inactive
12 | Cc1cccc(CN2CCC(n3nccc3NC(=O)c3ccccc3C)CC2)n1 | inactive
13 | O=C(O)c1ccc(S(=O)(=O)N2CCOCC2)o1 | inactive
14 | O=C(CNC(=O)[C@@H]1Cc2ccccc2CN1)NC1CCCCC1 | inactive
15 | Cc1ccc(NS(=O)(=O)c2ccc(-c3coc(C)n3)cc2)c(C)c1 | inactive
16 | O=C(O)C(c1ccccc1)N1C(=O)/C(=C\c2ccc(-c3cccc(Cl)c3)o2)SC1=S (stereo not given) | inactive
17 | O=CN1CCN(C(=O)c2ccc(Br)o2)CC1 | inactive
18 | NC(=O)Cn1cc(/C=N\NS(=O)(=O)c2ccccc2)c2ccccc21 | inactive
19 | COc1cc(C)c(C)cc1S(=O)(=O)N1CCCc2ccccc21 | inactive
20 | CCCNC(=O)c1ccc(N2CCC3(CC2)CC(c2ccc(Cl)cc2)=NO3)c([N+](=O)[O-])c1 | inactive
21 | O=C(NCCCNC(=O)c1ccccc1Cl)c1cnccn1 | inactive
22 | CCCNC(=O)c1cnc(-c2ccccc2)nc1-c1ccccc1 | inactive

Row | SMILES | Potency
23 | O=C(NCCCn1ccnc1)c1cc(Br)c(Br)s1 | inactive
24 | COc1ccc(C(=O)Nc2ccc(C(=O)NCC3CCCO3)cc2)c(OC)c1OC (stereo not given) | inactive
25 | O=C(c1cc2ccccc2o1)N1CCN(c2cccc(C(F)(F)F)c2)CC1 | inactive
26 | COc1cccc(CN(C)CC2CCCN(CCc3ccc(Cl)cc3)C2)c1OC (stereo not given) | inactive
27 | COc1ccc2cc(S(=O)(=O)Nc3ccccn3)ccc2c1 | inactive
28 | CCCCc1nc2cc(C(=O)NCCc3cnn(C)c3)ccc2o1 | inactive
29 | CCc1ccc(C(=O)NN=C2CCCCCC2)s1 | inactive
30 | Cc1c(S(=O)(=O)N2CC(C)CC(C)C2)c(=O)n(C)c(=O)n1C (stereo not given) | inactive
31 | Cc1cccc(C)c1-n1c(C)cc(/C=C2\C(=O)NN(c3ccccc3)C2=O)c1C | inactive
32 | CCn1nc(C)c(CNC(=O)C2CCC(=O)N(Cc3cccc(F)c3)C2)c1C (stereo not given) | inactive
33 | COc1cc(/C=C2/C(=O)NN(c3ccc(F)cc3)C2=O)cc([N+](=O)[O-])c1O | 20 µM (active)
34 | Cc1ccc(NC(=O)CSc2cccc3cccnc23)c(C)c1 | inactive
35 | Cc1cc(C)nc(N/N=C/c2c(CO)cnc(C)c2O)n1 | inactive
36 | NC(=O)c1cc(S(=O)(=O)N2CCCC2)ccc1OCc1ccc(F)cc1 | inactive
37 | COCCC(=O)N1CCC(Oc2ccc(C(=O)NCc3ccon3)cc2)CC1 | inactive
38 | O=c1[nH]cnc(O)c1C(c1ccc(F)cc1)c1c(O)nc[nH]c1=O | inactive
39 | Cc1ccc(-c2csc(N3CCN(c4cc5c(cc4Cl)nc(-c4ccncc4)n5CCOCCO)CC3)n2)cc1 | inactive
40 | CCN1C(=S)N[C@@H](CCc2ccccc2)[C@H](C(=O)OC)[C@H]1C | inactive
41 | CCCc1nnc(NC(=O)CCC(=O)N2CCN(S(=O)(=O)c3ccc(OC)cc3)CC2)s1 | inactive
42 | CC(C)c1ccc(C2C(C(=O)c3ccco3)=C(O)C(=O)N2CC2CCCO2)cc1 (stereo not given) | inactive
43 | C/C=C/C=N/NC(=O)c1ccncc1 | inactive
44 | Cc1cc(=O)oc2c3c(cc(OCC(=O)N[C@H](C(=O)O)c4ccccc4)c12)OC(C)(C)CC3 | inactive

Row | SMILES | Potency
45 | O=C(NCCCn1ccnc1)c1cc2c(s1)CCCC2 | inactive
46 | O=C1NN(c2ccccc2)C(=O)/C1=C/c1ccc(-c2cccc(C(=O)O)c2)o1 | 20 µM (active)
47 | CCN(CC)CCCNC(=S)N(CCO)Cc1cc2cc3c(cc2[nH]c1=O)OCO3 | inactive
48 | Cc1ccc(S(=O)(=O)N/N=C(\c2ccccc2)C2CC2)cc1 | inactive
49 | COc1ccc(S(=O)(=O)/N=C2\C=C(NS(=O)(=O)c3ccccc3)C(=O)c3ccccc32)cc1 | 25.1 µM (active)
50 | CC(C)(O)c1ccccc1CC[C@H](SCC1(CC(=O)O)CC1)c1cccc(/C=C/c2ccc3ccc(Cl)cc3n2)c1 | inactive
51 | COc1ccc(C(=O)CCC(=O)Nc2cccnc2)c(OC)c1 | inactive
52 | CCOC(=O)C1CCN(S(=O)(=O)c2ccc3c(c2)N(C)C(=O)CC(=O)N3C)CC1 | inactive
53 | COc1ccc(S(=O)(=O)Nc2c(C)n(C)n(-c3ccccc3)c2=O)cc1 | inactive
54 | CC(C)=CCN1CCN(Cc2cc3ccccc3[nH]2)CC1CCO (stereo not given) | inactive
55 | COc1ccc(-c2cc(=O)oc3cc(OCC(=O)N(C)C4CCS(=O)(=O)C4)ccc23)cc1 (stereo not given) | inactive
56 | O=C(NCc1ccncc1)C(=O)NCC1OCCN1S(=O)(=O)c1ccc(Br)cc1 (stereo not given) | inactive
57 | Cc1cc(C)c(C(=O)CSc2nc(C)cc(=O)[nH]2)c(C)c1 | inactive
58 | O=C(c1cccc(Br)c1)N1CCN(C2=NS(=O)(=O)c3ccccc32)CC1 | inactive
59 | CCOc1ccc2nc(N(CCCN(C)C)C(=O)c3ccc(C(=O)c4ccccc4)cc3)sc2c1 | inactive
60 | CN1C(=O)[C@H]2[C@@H](C3CC3)N3C(=O)CN(Cc4ccccc4)C(=O)[C@@]3(C)[C@H]2C1=O | inactive
61 | NC(=O)C(=O)N/N=C/c1ccc([N+](=O)[O-])o1 | inactive
62 | O=C1CCC(C(=O)N2CCN(c3ccccc3Cl)CC2)CN1CC1CCCCC1 (stereo not given) | inactive
63 | CCN1C(=NCC(C)C)N[C@@H](CCc2ccccc2)[C@H](C(=O)NCC(C)C)[C@H]1C | inactive
64 | S=C(Nc1ccc(Cl)cc1Cl)N1CCCC1 | inactive
65 | Cc1nn(C)c(Cl)c1CN1CCC(Oc2ccc(C(=O)N3CCCC3)cc2)CC1 | inactive
